Measurements published in PubChem BioAssay (NCI).
This is part of a sample that, as a whole, favours compounds with a hit. Of some 83,000 tested, about 20% had one in any assay.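 A percent growth of 40 corresponds to 60% growth inhibition; 0 means no net growth; -100 means all cells died. Active threshold: below 10.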 A number with no mark means an inactive call. Active and inactive are the calls of the source.

System: HL-60(TB) leukemia
Assay: NCI-60 one-dose screen, 48 h (100 = growth as untreated, 0 = no growth, -100 = all killed)
Details: 10 µM unless noted

Q: For Cc1ccccc1NC(=O)Oc1ccc(Cl)cc1C(=O)c1ccccc1, which growth is on record?
A: 103%

Q: Oc1[nH]c2ccc(Cl)cc2c1/C=c1/ccc2c(c1)N=C(c1ccc(C(F)(F)F)cc1)N=2 was tested. Which growth did it give?
A: 75.1%

Q: Which growth does the source give for C#CC#CC#CC#CC#CC#CC#CC#CCC1OCC(COC(=O)O[C@@H](C(=O)O[C@H]2C[C@@]3(O)[C@@H](OC(=O)c4ccccc4)[C@@H]4[C@]5(OC(C)=O)CO[C@@H]5C[C@H](O)[C@@]4(C)C(=O)[C@H](OC(C)=O)C(=C2C)C3(C)C)[C@@H](NC(=O)c2ccccc2)c2ccccc2)O1 (stereo not given in full) here?
A: 5.04% (active)

Q: COc1ccc2[nH]c(C(=O)OCc3ccc4c(Cl)cc(Cl)c(O)c4n3)cc2c1 was tested. Which growth did it give?
A: -30.4% (active)

Q: How did the growth turn out when COC(=O)Nc1nc2ccc(C(=O)c3cccc(I)c3)cc2[nH]1 was run?
A: -41.7% (active)

Q: Which growth does the source give for COc1ccc(-c2nn(-c3ccc(NC(=O)Nc4ccc(Cl)c(Cl)c4)cc3)cc2-c2ccncc2)cc1Cl here?
A: 5.24% (active)

Q: With CC(=O)Nc1cccc(-n2c(=O)n(C3CC3)c(=O)c3c(Nc4ccc(I)cc4F)n(C)c(=O)c(C)c32)c1 as the compound, how does the growth read?
A: 27.1%

Q: Which growth does the source give for CS(=O)(=O)c1ccc(-c2nc3ccccc3n2CC(=O)N/N=C/c2ccccc2)cc1 here?
A: 141%

Q: CC[C@@H](c1ccc2cc(OC)ccc2c1)C(C)(C)C(=O)F was tested. Which growth did it give?
A: 104%

Q: How did the growth turn out when COc1ccc(/C=N\Nc2nc(SCC(C)C)nc(-c3ccc(OC)cc3)c2C#N)cc1 was run?
A: 35.8%

Q: Which growth does the source give for CC(C)CC(=O)C(CCc1ccccn1)C(C)C (stereo not given) here?
A: 108%

Q: How did the growth turn out when Cc1ccc(S(=O)(=O)N2CCCC2CO)cc1 (stereo not given) was run?
A: 97.7%

Q: How did the growth turn out when Cc1cc(=O)[nH]c(NN=C2CCCC2)n1 was run?
A: 94.6%

Q: How did the growth turn out when Cc1nc(N/N=C/c2cn(-c3ccccc3)nc2-c2cc3ccccc3oc2=O)sc1N=Nc1ccccc1 was run?
A: 89%

Q: With COc1ccc(-n2c(SCc3cc(OC)c(OC)c(OC)c3)nc3ccc(C)cc3c2=O)cc1 as the compound, how does the growth read?
A: 31.1%

Q: How did the growth turn out when O=C(/C=C/c1c[nH]c2ccccc12)c1ccc(O)c(CN2CCN(c3ccc(F)cc3)CC2)c1 was run?
A: 97%

Q: Which growth does the source give for O=c1n(C2OC(CO)C(O)C2O)ccc2nccn12 (stereo not given) here?
A: 101%

Q: With C=CCN=C1NC(=O)/C(=C/c2cc(C(C)(C)C)c(O)c(C(C)(C)C)c2)S1 as the compound, how does the growth read?
A: 54.3%

Q: How did the growth turn out when CN(C)CCN1C(=O)c2cccc3c(-c4ccc5ncn(C6CCCCC6)c5c4)ccc(c23)C1=O was run?
A: 13.8%

Q: How did the growth turn out when Clc1ccc(SSc2ccc(Cl)cc2)cc1 was run?
A: 102%

Q: With COc1ccc(OC)c(-c2c(C#N)c(-c3ccco3)nc3c2c(-c2ccccc2)nn3-c2ccccc2)c1 as the compound, how does the growth read?
A: 105%

Q: For Cc1nnc2nc(N)[nH]n2c1=O, which growth is on record?
A: 99.6%

Q: For O=C1Nc2c(ccc(Cl)c2Cl)/C1=C/c1ccc(O)cc1, which growth is on record?
A: 76.9%

Q: How did the growth turn out when Cn1c(Nc2ccc(C(F)(F)F)cc2)nc2cc(Oc3ccnc(-c4ncc(C(F)(F)F)[nH]4)c3)ccc21 was run?
A: 30.3%

Q: Which growth does the source give for CCN(Cc1ccccc1)c1ccc(C=O)cc1 here?
A: 85.2%

Q: With Nc1cccc(C(=O)Nc2ccc3c(O)c(N=Nc4ccc(N=Nc5ccc(S(=O)(=O)O)cc5)cc4)c(S(=O)(=O)O)cc3c2)c1 as the compound, how does the growth read?
A: 88.7%

Q: How did the growth turn out when Nc1ccc(CCCCc2ccccc2)c(Cl)c1 was run?
A: 78.7%

Q: How did the growth turn out when CC(C)(C)NC(=O)C(OC(=O)c1cccc(Cl)c1)c1ccc(Cl)cc1 (stereo not given) was run?
A: 103%

Q: O=C(CC(CC(=O)c1ccccc1)c1ccccc1O)c1ccccc1 was tested. Which growth did it give?
A: 96.8%

Q: With O=C1C(Cl)=C(Nc2ccc3c(c2NC2=C(Cl)C(=O)c4ccccc4C2=O)C(=O)c2ccccc2C3=O)C(=O)c2ccccc21 as the compound, how does the growth read?
A: -8.26% (active)

Q: Which growth does the source give for CC(=O)Nc1ccc(-n2c(O)c(/C=N/NC(=O)Cc3ccccc3Nc3c(Cl)cccc3Cl)sc2=S)cc1 here?
A: 99%

Q: Which growth does the source give for O=C(Nc1ccccc1Cl)c1cnc2ccc(C3CCNCC3)cn12 here?
A: 103%

Q: For CC(=O)c1c(Nc2ccc(F)c(F)c2F)[nH]c2c(F)cc(F)cc2c1=O, which growth is on record?
A: -48% (active)

Q: CCCCCC/C=C1\CCC(CN2CCCC2)C1=O (stereo not given) was tested. Which growth did it give?
A: 62.2%

Q: CCCCOc1cc(C(=O)NCCN(CC)CC)c2ccccc2n1 was tested. Which growth did it give?
A: 96.7%

Q: COC(=O)[C@H]1CCCN1C(=O)[C@H]1CCCN1C(=O)[C@H](Cc1c[nH]c2ccccc12)NC(=S)Nc1cc(C(F)(F)F)cc(C(F)(F)F)c1 was tested. Which growth did it give?
A: 53.4%

Q: Which growth does the source give for CNCCn1c(=O)c2cc(OC)c(OC)cc2c2ccc3cc4c(cc3c21)OCO4 here?
A: -25.7% (active)

Q: With CCOc1cc2ncc(C#N)c(Nc3ccc(F)c(Cl)c3)c2cc1NC(=O)/C=C/CN(C)C as the compound, how does the growth read?
A: -52.6% (active)

Q: Which growth does the source give for COc1cccc(-c2cn3c(ccc4ccccc43)n2)c1 here?
A: 6.28% (active)

Q: With O=Cc1ccc(O)c2ncccc12 as the compound, how does the growth read?
A: -69.3% (active)
